# Measurements from ChEMBL document CHEMBL3988442, “University of Dundee, Small-Polar-MMV Screening Library” (2021).
# For some of these results: Results with a measured potency or affinity are listed apart.
# Columns and labels:
# Parameters in all cases: scale not given: direction of the effect not stated beside the values
# [1] = target: Protein translocase subunit SecA (Escherichia coli (strain K12)) (UniProt P10408); assay: Assay to Identify E. coli SecA ATPase Inhibitors; type: functional; settings: 30 µM
# [2] = target: T1, Ubiquitin-activating enzyme e1, putative (Leishmania donovani (strain BPK282A1)) (UniProt E9BSI1); assay: Leishmania donovani Ubiquitin Activating Enzyme (LdE1); type: functional; settings: 30 µM
# T1 sequence (whole entry): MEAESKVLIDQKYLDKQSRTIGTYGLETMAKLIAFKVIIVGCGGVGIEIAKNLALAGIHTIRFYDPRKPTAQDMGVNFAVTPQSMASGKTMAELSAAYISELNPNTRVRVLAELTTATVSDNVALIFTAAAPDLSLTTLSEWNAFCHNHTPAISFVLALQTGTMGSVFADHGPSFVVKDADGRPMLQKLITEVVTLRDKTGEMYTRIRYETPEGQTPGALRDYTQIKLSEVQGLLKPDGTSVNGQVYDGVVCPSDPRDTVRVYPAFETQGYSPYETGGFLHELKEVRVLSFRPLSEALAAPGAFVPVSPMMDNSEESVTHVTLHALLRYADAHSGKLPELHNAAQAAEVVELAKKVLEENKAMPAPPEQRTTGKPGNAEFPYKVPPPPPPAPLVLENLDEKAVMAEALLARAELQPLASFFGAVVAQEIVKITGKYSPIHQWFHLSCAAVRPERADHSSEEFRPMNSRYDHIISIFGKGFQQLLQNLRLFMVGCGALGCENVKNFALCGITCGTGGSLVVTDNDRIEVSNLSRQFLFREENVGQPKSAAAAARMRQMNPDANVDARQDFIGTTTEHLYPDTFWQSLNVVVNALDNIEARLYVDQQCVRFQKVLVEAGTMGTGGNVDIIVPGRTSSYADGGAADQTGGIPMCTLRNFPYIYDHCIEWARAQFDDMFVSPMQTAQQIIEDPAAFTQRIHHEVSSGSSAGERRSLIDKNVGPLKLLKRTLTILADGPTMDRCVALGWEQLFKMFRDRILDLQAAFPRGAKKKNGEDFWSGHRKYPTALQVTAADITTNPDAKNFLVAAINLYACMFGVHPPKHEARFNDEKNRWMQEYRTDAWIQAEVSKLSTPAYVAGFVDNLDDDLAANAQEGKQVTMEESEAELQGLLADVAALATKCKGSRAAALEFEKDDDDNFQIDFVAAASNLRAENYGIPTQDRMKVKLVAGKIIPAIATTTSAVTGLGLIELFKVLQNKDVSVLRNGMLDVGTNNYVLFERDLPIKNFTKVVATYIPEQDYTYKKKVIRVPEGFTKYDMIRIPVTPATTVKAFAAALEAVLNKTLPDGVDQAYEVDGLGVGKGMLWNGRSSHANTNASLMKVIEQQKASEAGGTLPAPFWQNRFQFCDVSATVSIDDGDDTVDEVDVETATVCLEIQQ
# [3] = target: AMP-activated protein kinase, AMPK (Homo sapiens) (UniProt P54646+O43741+P54619+Q9UGJ0+Q9Y478+Q13131+Q9UGI9); assay: AMP-dependent Kinase enzyme assay. An in vitro enzyme assay that detects ADP turnover that is directly proportional to AMPK activity. This uses naive AMPK that is activated during the assay with MK-8722; type: functional; settings: 30 µM
# [4] = target: Sialic acid-binding Ig-like lectin 9 (Homo sapiens) (UniProt Q9Y336); assay: Hs-Siglec9 ALPHAscreen SOP 20170721; settings: 10 µM
# Trypanosoma cruzi = assay: Trypanosoma cruzi phosphomannomutase and mannose-1-phosphate guanylyltransferase assay; type: functional; settings: 10 µM
# [5] = target: T2, Arginase-2, mitochondrial (Homo sapiens) (UniProt P78540); assay: in vitro enzyme assay to detect the production of urea directly proportional to the activity of Arginase II; type: functional; settings: 33.3 µM; also: in the data most compounds retested in dose-response had high values
# T2 sequence (whole entry): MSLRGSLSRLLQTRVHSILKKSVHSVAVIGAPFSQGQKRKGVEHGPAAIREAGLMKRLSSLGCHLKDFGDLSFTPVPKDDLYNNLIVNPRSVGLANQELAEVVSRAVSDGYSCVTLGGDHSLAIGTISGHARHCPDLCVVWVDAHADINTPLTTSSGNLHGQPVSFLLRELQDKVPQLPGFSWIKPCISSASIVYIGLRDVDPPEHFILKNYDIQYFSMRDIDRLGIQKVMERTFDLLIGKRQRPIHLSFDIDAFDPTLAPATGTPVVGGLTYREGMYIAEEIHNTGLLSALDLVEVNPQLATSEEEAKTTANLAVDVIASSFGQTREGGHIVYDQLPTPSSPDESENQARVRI
# [6] = target: T3, Proteasome subunit beta (Trypanosoma cruzi) (UniProt O96673); assay: Trypanosoma cruzi proteasome chymotrypsin-like activity (TcProtChymo) assay.; also: in the data most compounds retested in dose-response had high values; type: functional; settings: 9.37 µM
# T3 sequence (whole entry): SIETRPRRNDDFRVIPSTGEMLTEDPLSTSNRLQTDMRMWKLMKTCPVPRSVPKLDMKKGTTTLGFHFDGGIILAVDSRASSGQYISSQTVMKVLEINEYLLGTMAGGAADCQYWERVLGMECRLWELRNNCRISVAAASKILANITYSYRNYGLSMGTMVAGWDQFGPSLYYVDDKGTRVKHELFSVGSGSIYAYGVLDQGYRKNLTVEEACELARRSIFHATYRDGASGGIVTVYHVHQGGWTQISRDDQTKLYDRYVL
# Homo sapiens = species: Homo sapiens; assay: To identify inhibition of the IFN signalling (Jak-Stat) pathway via expression of an eGFP reporter gene under the control of an IFN-stimulated response element (ISRE) containing MxA promoter.; type: functional; settings: 30 µM
# [7] = target: T4, Tyrosyl-tRNA synthetase, putative (Trypanosoma cruzi (strain CL Brener)) (UniProt Q4DSP6); assay: Trypanosoma cruzi tyrosyl tRNA synthetase (TcYRS) _High Tyrosine SOP; type: functional; settings: 30 µM; also: in the data most compounds retested in dose-response had high values
# T4 sequence (whole entry): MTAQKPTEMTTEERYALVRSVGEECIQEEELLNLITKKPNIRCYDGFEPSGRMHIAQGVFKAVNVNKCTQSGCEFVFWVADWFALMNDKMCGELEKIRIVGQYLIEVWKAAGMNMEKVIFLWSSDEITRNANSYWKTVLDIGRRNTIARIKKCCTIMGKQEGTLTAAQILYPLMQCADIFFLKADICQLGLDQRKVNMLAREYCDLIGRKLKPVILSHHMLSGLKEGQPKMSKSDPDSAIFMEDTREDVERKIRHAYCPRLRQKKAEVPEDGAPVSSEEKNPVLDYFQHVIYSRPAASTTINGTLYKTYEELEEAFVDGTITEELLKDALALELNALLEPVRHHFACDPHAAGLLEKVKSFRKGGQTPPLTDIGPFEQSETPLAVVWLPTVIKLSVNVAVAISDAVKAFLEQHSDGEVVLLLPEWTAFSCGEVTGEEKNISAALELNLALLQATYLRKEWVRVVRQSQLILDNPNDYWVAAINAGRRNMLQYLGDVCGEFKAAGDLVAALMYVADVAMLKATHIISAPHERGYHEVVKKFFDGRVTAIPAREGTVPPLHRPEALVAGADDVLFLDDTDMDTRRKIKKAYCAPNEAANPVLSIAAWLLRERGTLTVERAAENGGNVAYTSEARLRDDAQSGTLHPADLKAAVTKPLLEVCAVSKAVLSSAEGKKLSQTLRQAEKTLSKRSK
# [8] = target: T4, Tyrosyl-tRNA synthetase, putative (Trypanosoma cruzi (strain CL Brener)); assay: Trypanosoma cruzi tyrosyl tRNA synthetase (TcYRS) SOP; type: functional; settings: 30 µM
# [9] = target: Chromo domain-containing protein 1 (Saccharomyces cerevisiae (strain ATCC 204508 / S288c) (Baker's yeast)) (UniProt P32657); assay: ScCHD-1 Enzyme Inhibition Assay; type: functional; settings: 30 µM; also: in the data most compounds retested in dose-response had high values
# Chromo domain-containing protein 1 (Saccharomyces cerevisiae (strain ATCC 204508 / S288c) (Baker's yeast)), sequence (P32657 whole entry, the tested form may be a part): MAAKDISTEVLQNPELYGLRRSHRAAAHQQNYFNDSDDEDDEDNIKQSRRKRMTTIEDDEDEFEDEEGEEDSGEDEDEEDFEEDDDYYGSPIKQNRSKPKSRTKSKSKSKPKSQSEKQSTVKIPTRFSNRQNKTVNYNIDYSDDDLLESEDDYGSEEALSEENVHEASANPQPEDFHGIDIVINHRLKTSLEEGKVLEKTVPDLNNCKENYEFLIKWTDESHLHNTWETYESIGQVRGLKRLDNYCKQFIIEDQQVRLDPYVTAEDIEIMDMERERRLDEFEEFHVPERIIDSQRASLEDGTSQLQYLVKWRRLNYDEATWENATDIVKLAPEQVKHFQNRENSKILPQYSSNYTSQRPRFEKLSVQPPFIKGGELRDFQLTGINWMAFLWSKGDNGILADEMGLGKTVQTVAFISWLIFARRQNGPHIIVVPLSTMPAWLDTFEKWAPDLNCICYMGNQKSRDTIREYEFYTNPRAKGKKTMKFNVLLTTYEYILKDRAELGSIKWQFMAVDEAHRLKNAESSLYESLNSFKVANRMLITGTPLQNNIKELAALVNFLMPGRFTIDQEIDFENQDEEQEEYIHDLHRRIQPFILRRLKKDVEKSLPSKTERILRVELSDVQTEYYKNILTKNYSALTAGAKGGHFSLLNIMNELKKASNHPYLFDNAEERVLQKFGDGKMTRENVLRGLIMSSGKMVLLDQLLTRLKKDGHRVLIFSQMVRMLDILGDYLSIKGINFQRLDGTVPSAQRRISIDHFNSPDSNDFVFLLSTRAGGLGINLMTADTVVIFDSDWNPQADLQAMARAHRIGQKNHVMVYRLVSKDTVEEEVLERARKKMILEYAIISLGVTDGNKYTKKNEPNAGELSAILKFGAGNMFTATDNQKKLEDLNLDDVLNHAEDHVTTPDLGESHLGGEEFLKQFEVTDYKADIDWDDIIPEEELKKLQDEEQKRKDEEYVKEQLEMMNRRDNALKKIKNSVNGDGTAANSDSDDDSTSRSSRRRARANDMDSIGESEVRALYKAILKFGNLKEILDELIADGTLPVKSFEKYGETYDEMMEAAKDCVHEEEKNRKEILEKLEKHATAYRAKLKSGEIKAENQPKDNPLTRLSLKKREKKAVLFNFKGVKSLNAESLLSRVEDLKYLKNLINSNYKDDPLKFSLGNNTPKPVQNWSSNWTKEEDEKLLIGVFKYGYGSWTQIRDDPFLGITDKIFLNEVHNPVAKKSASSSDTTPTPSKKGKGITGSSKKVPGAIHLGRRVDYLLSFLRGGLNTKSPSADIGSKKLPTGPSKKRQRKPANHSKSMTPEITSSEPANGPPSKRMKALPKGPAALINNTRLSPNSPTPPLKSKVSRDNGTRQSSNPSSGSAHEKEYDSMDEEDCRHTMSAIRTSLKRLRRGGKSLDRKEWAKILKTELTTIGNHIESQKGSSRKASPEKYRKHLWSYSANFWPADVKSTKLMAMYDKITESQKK
# Sialic acid-binding Ig-like lectin 9 (Homo sapiens), sequence (Q9Y336 whole entry): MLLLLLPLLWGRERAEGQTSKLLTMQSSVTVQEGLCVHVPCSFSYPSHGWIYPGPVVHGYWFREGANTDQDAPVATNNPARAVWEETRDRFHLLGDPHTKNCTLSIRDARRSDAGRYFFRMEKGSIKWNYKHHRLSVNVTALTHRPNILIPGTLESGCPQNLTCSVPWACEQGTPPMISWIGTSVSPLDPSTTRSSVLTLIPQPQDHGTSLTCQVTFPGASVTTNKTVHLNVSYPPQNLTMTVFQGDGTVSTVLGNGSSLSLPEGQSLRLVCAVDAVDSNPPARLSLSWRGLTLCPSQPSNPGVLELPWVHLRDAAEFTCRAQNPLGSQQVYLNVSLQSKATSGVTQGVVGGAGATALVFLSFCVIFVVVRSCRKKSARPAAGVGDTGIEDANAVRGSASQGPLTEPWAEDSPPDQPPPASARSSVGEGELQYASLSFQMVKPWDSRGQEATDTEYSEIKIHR
# Protein translocase subunit SecA (Escherichia coli (strain K12)), sequence (P10408 whole entry): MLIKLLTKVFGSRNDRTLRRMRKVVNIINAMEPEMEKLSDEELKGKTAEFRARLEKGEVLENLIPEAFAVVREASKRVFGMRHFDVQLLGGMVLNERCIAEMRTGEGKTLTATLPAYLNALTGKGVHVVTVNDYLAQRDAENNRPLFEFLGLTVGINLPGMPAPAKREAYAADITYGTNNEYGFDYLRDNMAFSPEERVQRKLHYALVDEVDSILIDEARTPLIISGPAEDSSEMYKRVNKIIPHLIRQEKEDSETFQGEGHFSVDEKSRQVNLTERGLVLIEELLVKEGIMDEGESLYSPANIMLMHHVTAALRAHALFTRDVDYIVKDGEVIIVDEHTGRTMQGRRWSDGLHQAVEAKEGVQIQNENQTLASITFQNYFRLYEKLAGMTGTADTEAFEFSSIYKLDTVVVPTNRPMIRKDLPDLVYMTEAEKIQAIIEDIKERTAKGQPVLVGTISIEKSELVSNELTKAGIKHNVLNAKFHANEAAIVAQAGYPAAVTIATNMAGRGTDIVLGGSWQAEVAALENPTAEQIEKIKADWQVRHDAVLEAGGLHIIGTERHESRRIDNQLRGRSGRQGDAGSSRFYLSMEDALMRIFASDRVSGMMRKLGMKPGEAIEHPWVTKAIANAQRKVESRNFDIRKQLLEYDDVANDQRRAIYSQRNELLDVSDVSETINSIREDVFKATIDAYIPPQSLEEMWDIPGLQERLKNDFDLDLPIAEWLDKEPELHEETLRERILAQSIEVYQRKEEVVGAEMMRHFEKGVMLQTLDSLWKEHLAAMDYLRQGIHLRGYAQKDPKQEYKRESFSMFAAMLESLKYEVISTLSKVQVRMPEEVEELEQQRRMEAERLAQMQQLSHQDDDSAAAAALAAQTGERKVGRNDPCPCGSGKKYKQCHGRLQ
Compound,Percent Effect [1] [%],Percent Effect [2] [%],Percent Effect [3] [%],Percent Effect [4] [%],Percent Effect (Trypanosoma cruzi) [%],Percent Effect [5] [%],Percent Effect [6] [%],Percent Effect (Homo sapiens) [%],Percent Effect [7] [%],Percent Effect [8] [%],Percent Effect [9] [%]
C[C@@H]1C[C@@H]2CCN(C(=O)c3cnccn3)C[C@H]2O1,-2.4,-2.7,5.23,-2.15,-1.95,0.417,-0.592,3.34,1.98,-3.66,-0.0529
CC(=O)N1[C@H](Cn2cncn2)C[C@@H]2CN(S(C)(=O)=O)CC[C@@H]21,-4.17,10.4,1.39,9.47,9.54,-74.5,14.5,-25.9,4.3,16.1,-4.74
Cc1cc(C)c(CNC(=O)NCC(O)c2cccc(F)c2)c(=O)[nH]1 (configuration not stated),-7,7.89,0.0351,13.9,-0.0934,-3.96,7.36,7.32,9.36,13.6,-1.76
c1nc2c(c(C3CC3)n1)CCN(Cc1ccc3c(c1)OCO3)CC2,-2.79,-5.48,3.53,13.7,4.37,-0.399,7.45,8.17,6.25,1.24,-2.36
COCCN1C[C@@H](C)[C@@]2(COCCN(C(=O)Cc3ccccc3)C2)C1,-2.42,10.7,4.69,6.89,1.54,-54.7,5.13,-15.6,5.21,12.5,-7.47
CCN(CC)CCNC(=O)c1nn(CC)cc1Cl,0.115,20,-10.1,-7.51,2.55,-10.7,9.43,29.3,5.29,10.3,-9.1
CN(C)C(=O)C1CN(Cc2cscn2)CCN(S(C)(=O)=O)C1 (configuration not stated),-11.5,17.6,-0.331,3.06,1.98,-1.16,6.55,2.48,7.53,19.5,-22.4
CCN1CCN(C2CCN(Cc3nc(-c4ccoc4)no3)CC2)C1=O,-8.04,2.6,7.03,-5.89,-5.24,1.07,0.676,23.7,1.94,0,-2.83
CCc1cccc(OCC(=O)N2CCCC(n3cncn3)C2)c1 (configuration not stated),-5.42,13.5,1.85,-1.09,-5.57,2,13,14.3,5.42,11.1,-4.63
Cn1cc(N2CCC(NC(=O)c3c(F)cccc3F)C2=O)cn1 (configuration not stated),-7.01,-2.7,0.96,-8.23,-1.66,-0.744,0.258,-14.2,0,1.24,0.00639
CC(C)c1nc2n(n1)CC(NCc1ccncc1)CC2 (configuration not stated),-3.2,5.26,-3.06,-0.0553,2.63,-5.92,4.12,3.22,2.13,5.2,-1.54
CN1CC(=O)N(c2ccccc2)CC12CCN(Cc1cccnc1)C2 (configuration not stated),-2.77,0,0.129,2.38,-0.397,2,5.74,3.56,4.17,1.24,5.73
Cn1ncc2c1C(COCC1CC1)CN(Cc1ccoc1)C2 (configuration not stated),-1.65,18.9,1.61,-6.93,2.83,9.87,23.8,27.7,5.41,20.5,2.77
Cc1nc2c(c(C)c1CC(=O)Nc1ccc(Cl)cc1)c(=O)[nH]n2C,-8.55,10.7,-2.37,20.4,5.36,6.77,6.97,11.7,3.83,13.6,3.39
Cn1c(C2CC2)nc2c1CCN(CCOc1ccc(C#N)cc1)C2,-3.25,-15.6,4.37,6.69,2.43,-1.07,4.22,-24.9,6.8,2.44,-8.18
Cc1nn(C)c(N(C)C)c1CNCc1cccnc1,-5.22,-2.7,-6.42,-9.25,-5.38,-1.74,12.4,-10.3,-4.3,-6.17,-0.598
Cc1ccc(CNC(=O)NCc2csc(C)n2)cn1,-2.07,17.7,-8.56,-3.48,-3.31,8.37,-1.56,0.522,5.42,16.5,-6.06
